A selection: hits, their analogues and other compounds. The true share with any hit is near 5.5%.
VP16 counter: VP16 counterscreen qHTS for inhibitors of ROR gamma transcriptional activity; Drosophila S2 Gal4-VP16 UAS-luciferase, luminescence, 20 h; Potency, µM (highest dose often 53.6 µM), inactives show top-dose activity, negative = inhibition, most hits filed as inhibitors; 3.5% of 310,000 active;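 note: Gal4-VP16 expression switched on by copper sulfate through the metallothionein promoter; % is set by controls: 0 for no effect and ±100 for the full control effect; nearly all actives have a fitted effect of over 50% in size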
Chronic BCR inh: qHTS Assay to Find Inhibitors of Chronic Active B-Cell Receptor Signaling; ABC-DLBCL IkBa-CBG/CBR reporter, luminescence ratio, 4 h; Potency, µM (highest dose often 46.1 µM), inactives show at the top dose activity change, negative = inhibition, hits mostly inhibitors; 0.05% of 340,000 active; AID 493014, 2011; active = well fitted inhibition curve with a large enough effect in the signal ratio, with a control signal flat, not every such curve was filed as active; inconclusive = small, poorly fitted or top-dose-only effect, or effect the other way, or a change in a side signal; the % refers to the signal ratio;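 note: plate controls were basal doxycycline-induced cells for no effect and cells given 10 µM MG132 for full effect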
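TMD8 ABC-DLBCL cells carrying doxycycline-inducible green luciferase fused to IkappaBalpha plus unfused red luciferase were exposed to compounds (up to 46 uM) for 4 hrs at 37C. Activity came from the overlap-corrected green/red luminescence ratio.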
Integrin act MD: qHTS for Activators of Integrin-Mediated Alleviation for Muscular Dystrophy; alpha7betagal myoblasts, beta-gal FDG fluorescence, 48 h; 0.064% of 350,000 active; Potency, µM (series often up to 38.3 µM), for inactives: top-dose activation, actives largely listed as activators;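 note: 100% = response of the positive control SU9516; nearly all actives have a fitted effect of over 60% in size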
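alpha7betagal+/- myoblasts (passage 13, 250/well) treated 48 h at 37C with compounds at 1:260 dilution of DMSO stock. Lysed, then beta-galactosidase activity read as FDG fluorescence (ex 480/em 540) after 30 min, with pre-read for autofluorescence.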
Mito fusion yeast: qHTS Assay for Small Molecule Inhibitors of Mitochondrial Division or Activators of Mitochondrial Fusion; S. cerevisiae fusion-defective mutant growth rescue, CellTiterGlo 48 h; Potency, µM (titrated, usually from 46.1 µM), for the others: top-dose growth rescue (activation), usual class: activators; 0.23% of 320,000 active; AID 485298, 2010; note: % of control where 0% means no effect; nearly all actives have a fitted effect of over 45% in size
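Temperature-sensitive fusion-defective S. cerevisiae (e.g. fzo1-1, mgm1-5) were grown with compound in YPEG medium (3% ethanol, 3% glycerol) for 48 hours at 37C. Growth rescue was measured as viability by CellTiterGlo luminescence after 10 minutes at ambient.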
uPA surface inh: qHTS for Inhibitors of Cell Surface uPA Generation. cell surface uPA generation assay, qHTS. 0.31% of 330,000 active. Potency, µM (highest dose often 38.3 µM), inactives show at the top dose activity change, negative = inhibition, usual class: inhibitors; active = well fitted inhibition curve with a large enough effect; inconclusive = small, poorly fitted or top-dose-only effect; inactive = no such curve, though single readings can be large or run the other way; tested in mouse RAW 264.7 cells; note: % is set by controls: 0 for no effect and ±100 for the full control effect; nearly all actives have a fitted effect of over 55% in size
RORg inh: qHTS for inhibitors of ROR gamma transcriptional activity; Nuclear receptor ROR-gamma (Mus musculus), P51450; Drosophila S2 Gal4-RORgamma UAS-luciferase reporter, 20 h; Potency, µM (highest dose often 53.6 µM), for inactives: at the top dose activity change, negative = inhibition, usual class: inhibitors; 5.4% of 310,000 active; note: % is set by controls: 0 for no effect and ±100 for the full control effect; nearly all actives have a fitted effect of over 60% in size
Target sequence (P51450 whole entry, looked up, the tested form may be a part): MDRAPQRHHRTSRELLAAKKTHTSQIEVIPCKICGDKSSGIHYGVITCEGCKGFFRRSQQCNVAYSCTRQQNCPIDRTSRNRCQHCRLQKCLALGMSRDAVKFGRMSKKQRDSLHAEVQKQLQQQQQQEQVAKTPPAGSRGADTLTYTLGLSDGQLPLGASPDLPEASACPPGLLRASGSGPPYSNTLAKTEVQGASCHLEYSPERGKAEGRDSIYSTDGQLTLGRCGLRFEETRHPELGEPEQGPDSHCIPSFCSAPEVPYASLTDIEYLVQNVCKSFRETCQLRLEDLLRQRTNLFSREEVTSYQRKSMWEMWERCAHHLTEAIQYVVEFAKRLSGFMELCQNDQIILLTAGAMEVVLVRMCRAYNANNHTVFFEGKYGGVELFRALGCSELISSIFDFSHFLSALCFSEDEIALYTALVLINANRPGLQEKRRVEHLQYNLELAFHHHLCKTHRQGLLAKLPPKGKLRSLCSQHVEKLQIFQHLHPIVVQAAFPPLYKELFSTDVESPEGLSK
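Luciferase reporter read in Schneider cells carrying Gal4-RORγ (mouse) and UAS-Photinus luciferase; cells given compound 1 h before 700 uM copper sulfate induction, then incubated 20 h at ambient temperature.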
Starred values were filed as active, the others as inactive; ? = inconclusive; nt = not tested or not shown; ! = a repeat was not active; [ ] = remark or other dose. Unless noted, calls come from the whole dose curve; as a rule, active = well fitted curve in the direction sought with a large enough effect; inconclusive = small, poorly fitted or top-dose-only effect, or another doubt; inactive = no such curve, though single readings can be large; an effect the other way counts as inactive or inconclusive. Potency is the fitted concentration of half-maximal effect.

SMILES	VP16 counter	Chronic BCR inh	Integrin act MD	Mito fusion yeast	uPA surface inh	RORg inh
CCCN1C2CCCC1CC(NC(=S)Nc1cccc(C)c1C)C2 (centres undefined)	-8%	-11%	-42%	1%	-21%	5%
CC(=NNC(=S)Nc1cccc(Cl)c1)c1ccccn1	nt	nt	-56%	nt	-9%	nt
COc1cc(C(=O)NC(=S)Nc2ccccc2[N+](=O)[O-])cc(OC)c1OC	?	?	-31%	-3%	-25%	5.6µM*
CCn1c(C)cc(C(=O)COC(=O)c2cccnc2SC)c1C	nt	?	-1%	nt	-1%	nt
CC(C)(C)OC(=O)N/N=C/c1c[nH]c2ccccc12	-8%	?	-4%	-1%	-12%	14%
C[C@H](NC(=O)c1ncn2c1C(=O)NC[C@H]2C)c1ccccc1	nt	nt	13%	nt	nt	nt
COc1cc(NC(=O)c2cnc(NCc3ccccc3)nc2C)cc(OC)c1OC	-21%	?	0%	4%	-7%	25%
Cc1nn2c(NCC(C)C)c3c(nc2c1-c1ccccc1)CCC3	6%	-1%	18%	-7%	nt	?
O=C(O)c1cccc(COc2ccc(CO)cc2Cl)c1	5µM*	?	-18%	-2%	?	1.8µM*
Oc1c(CN2CCCCC2)cc(Br)c2cccnc12	1µM*	?	?	9%	?	4µM*
Cc1cccc(NC(=S)NCc2ccco2)n1	4.5µM*	?	-7%	4%	0%	1.3µM*
O=C(NCCc1ccccc1)c1ccc(S(=O)(=O)N2CCCC2)cc1	nt	4%	20%	1%	-3%	nt
O=C(CCCN1CCC(O)(c2cccc(C(F)(F)F)c2)CC1)c1ccc(F)cc1	8%	0%	nt	23µM*!	-19%	-1%
Cc1cc2ncc(-c3cccs3)nc2cc1C	?	?	-22%	-8%	?	10µM*
O=C(N/N=C/c1cc([N+](=O)[O-])ccc1O)c1cccc(N2CCCC2=O)c1	3.2µM*	-1%	-17%	-9%	-8%	2.2µM*
O=C(NNc1nc2ccc(Cl)cc2s1)c1cc(-c2cccs2)nc2ccccc12	?	?	-33%	-7%	?	1.1µM*
N#Cc1ccc(NC(=O)C2=COCCO2)cc1	nt	-8%	-16%	-3%	-16%	nt
O=C(NNC1OC(CO)C(O)C(O)C1O)c1cccc(Br)c1 (centres undefined)	11%[10 µM]	?	-9%	-16%	-4%	11µM*
COC(=O)C/C=C\[C@@H](C)[C@@H](/C=N\OC[C@@H]1O[C@H](c2ccccc2)C=C[C@@H]1Oc1ccc(OC)cc1)OC	17%[10 µM]	nt	nt	nt	nt	-6%[10 µM]
Cc1ccc(N2CN=C(c3ccccc3)NC2=S)cc1	-88%	?	20%	0%	6%	?
O=C(Oc1ccc2ccc(=O)oc2c1)c1ccc([N+](=O)[O-])cc1	nt	3%	12%	-4%	-1%	nt
Cc1ccc(-n2c(C)n[nH]c2=S)cc1	?	-3%	?	-4%	-3%	11µM*
CC1=CC(=NOC(=O)c2cccc([N+](=O)[O-])c2)C=C(C)C1=O	?	?	-39%	4%	-11%	?
S=c1[nH]nc(-c2ccc3ccccc3n2)n1-c1ccccc1	2µM*	1%	22%	22%	-2%	1.4µM*
O=C(CCS(=O)(=O)Cc1ccccc1F)NCCc1ccc(Cl)cc1	-13%	1%	14%	1%	1%	-1%
SMILES	VP16 counter	Chronic BCR inh	Integrin act MD	Mito fusion yeast	uPA surface inh	RORg inh
CCOc1ccccc1/C=N/n1c(C2CCCCC2)n[nH]c1=S	?	0%	6%	-21%	-2%	4.5µM*
COc1ccc(C(=O)COC(=O)c2cnc(C)cn2)c(OC)c1	nt	0%	3%	-2%	-2%	nt
O=S(=O)(Nc1cc(Sc2cccc3cccnc23)c(O)c2ccccc12)c1ccc(F)cc1	2.5µM*	?	-52%	-15%	-17%	1.3µM*
Clc1ccc(SCc2cc(N3CCOCC3)nc(-c3ccccn3)n2)cc1	4.5µM*	-16%	-26%	7%	-6%	0.56µM*
COC(=O)CCN(c1ccccc1)S(=O)(=O)c1cc(-c2cc(C)no2)ccc1OC	3%	?	6%	7%	-4%	3%
CC(C)(C)c1nnc(N/N=C/c2cc(Br)ccc2O)n(N)c1=O	10µM*	?	-25%	28%	-4%	13µM*
NS(=O)(=O)c1ccc(CCNC(=O)C(=O)NCC2OCCN2S(=O)(=O)c2ccc(Cl)cc2)cc1 (centres undefined)	16µM*	-27%	6%	3%	5%	30%
Oc1ccc(COCc2ccc(F)cc2)c2cccnc12	nt	?	nt	11%	nt	nt
Cc1cc([N+](=O)[O-])cc(/C=N/n2c(C)nc3ccccc3c2=O)c1O	5%	?	-27%	10%	-1%	13µM*
O=C(CSc1cccc2cccnc12)N1CCCC1	nt	12%	-48%	-4%	2%	5%[0.365 µM]
Cn1cccc1C(=O)N/N=C/c1c(Cl)cccc1Cl	1%	-9%	0%	4%	-5%	-20%
CCN(CC)CC(=O)Nc1sc2c(c1C(=O)c1ccccc1OC)CCC2	10µM*	12%	-54%	16%	70%	4µM*
CC/C(Cc1ccccc1)=N/NC(=O)c1cccc(Br)c1	-5%	?	24%	0%	1%	-31%
COc1ccc(C(=O)/C=C/c2ccc(OC)c(O)c2)c(F)c1	?	?	-59%	5%	-11%	10µM*
CCN(CC(=O)Nc1cccc(Br)c1)Cc1nc2ccccc2c(=O)[nH]1	7.1µM*	16%	-14%	2%	4%	4µM*
COc1ccc2[nH]c(=O)cc(C(=O)O)c2c1	-3%	4%	23%	-1%	-2%	0%
CC1=CC(C)(C)Nc2ccc(OC(=O)C(C)N3C(=O)c4ccccc4C3=O)cc21 (centres undefined)	11µM*	?	-72%	22%	4%	?
COc1ccccc1OCc1n[nH]c(=S)n1Cc1ccccc1	-11%	-33%	8%	-1%	-1%	16%
Cc1nnc(N2C(=O)c3cccc4c([N+](=O)[O-])ccc(c34)C2=O)s1	3.2µM*	4%	-84%	-11%	10µM*	4µM*
Cn1c(N2CCOCC2)c(/C=N/O)c2ccccc21	7%[10 µM]	6%	0%	4%	-1%	-1%
S=C(NNc1ccc2ccccc2c1)NC1CCCCC1	2.8µM*	?	-53%	-21%	-4%	2.8µM*
O=C(N/N=C/c1ccccn1)c1cc(-c2ccc3ccccc3c2)n[nH]1	16µM*	?	-10%	18%	-13%	16µM*
Nc1ccccc1SC1CC(=O)N(c2ccc(Cl)c(Cl)c2)C1=O (centres undefined)	-28%	?	-11%	19%	1%	39%

Screening results deposited in PubChem by National Center for Advancing Translational Sciences (NCATS).
